Test results reported in PubChem BioAssay (NCATS).
Records with an inconclusive call do not appear. A number with no mark means an inactive call. The source made the active and inactive calls. Calls come from the whole dose curve; as a rule, active = well fitted curve in the direction sought with a large enough effect; inconclusive = small, poorly fitted or top-dose-only effect, or another doubt; inactive = no such curve, though single readings can be large; an effect the other way counts as inactive or inconclusive.

These molecules were tested on HEK293T (assay: qHTS assay to identify novel small-molecules to repurpose for Merkel cell carcinoma treatment (AID 1296009; note: nearly all actives have a fitted effect of over 60% in size)). Conditions: MCC and control cell lines, CellTiter-Glo viability, 72 h; series mostly up to 44.8 µM.
Procedure, shortened: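 Dose-response viability screen; 72 hr exposure at 37 degree celsius; CellTiter-Glo added, 10 min room temperature, luminescence read; RLUs scaled between no-cell and DMSO wells.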
In the case of `C=CC1C(O[C@@H]2O[C@H](CO)[C@@H](O)[C@H](O)[C@H]2O)OC=C(C(=O)OC)C1CC(=O)O` (stereo not given in full), the “outcome” value is reported as “inactive [at 17.4 µM]”. `CC1CCC2(NC1)OC1C(=O)C3C4CCC5CC(O[C@@H]6O[C@H](CO)[C@@H](O)[C@H](O)[C@H]6O[C@@H]6O[C@@H](C)[C@H](O)[C@@H](O)[C@H]6O)CCC5(C)C4CCC3(C)C1C2C` (stereo not given in full) was tested, and the “outcome” value was “inactive [at 17.4 µM]”. With `C=C(C(=O)O)C1CCC(C)C2CCC(=O)OC2(C)C1` (stereo not given) the “outcome” value was “inactive”. For `CC1(C)C(=O)N2c3ccccc3[C@]3(CC(n4cnc5ccccc5c4=O)C(=O)O3)[C@H]2N1O` (stereo not given in full), the “outcome” value was “inactive [at 17.4 µM]”. For `CC(C)c1nc(N(C)S(C)(=O)=O)nc(-c2ccc(F)cc2)c1/C=C/[C@@H](O)C[C@@H](O)CC(=O)O`, the “outcome” value was “inactive”. With `O=C(O)Cc1nn(Cc2nc3cc(C(F)(F)F)ccc3s2)c(=O)c2nccnc12` the “outcome” value was “inactive”. In the case of `O=C(O)CCc1cc2ccoc2cc1O[C@@H]1O[C@H](CO[C@@H]2OC[C@](O)(CO)[C@H]2O)[C@@H](O)[C@H](O)[C@H]1O`, the “outcome” value is reported as “inactive [at 17.4 µM]”. With `COc1ccc(/C=C/C(=O)O[C@@H]2[C@@H](OC(C)=O)[C@@H](OC(C)=O)[C@H](O[C@H]3[C@@H]4C=CO[C@@H](O[C@@H]5O[C@H](CO)[C@@H](O)[C@H](O)[C@H]5O)[C@@H]4[C@@]4(CO)O[C@@H]34)O[C@H]2C)cc1O` the “outcome” value was “inactive [at 17.4 µM]”. In the case of `C=CC(C)(O)CC/C=C(\C)C(=O)OC1CC2(C(=O)O)CCC3(C)C(=CCC4C5(C)CCC(OC6OC(COC7OCC(O)C(O)C7O)C(O)C(OC7OCC(O)C(O)C7O)C6OC6OC(CO)C(O)C(O)C6OC6OCC(O)C(O)C6O)C(C)(C)C5CCC43C)C2CC1(C)C` (stereo not given), the outcome is reported as “inactive [at 9.27 µM]”. `C=C1CC2[C@]3(C)C(=C(O)C(=O)[C@@]2(C)[C@]2(C(=O)OC)C(=O)C(C)OC(=O)[C@@]12C)C(C)(C)C(=O)CC3O` (stereo not given in full) was tested, and the “outcome” value was “inactive [at 17.4 µM]”. In the case of `C=C1CCC(OC(C)=O)C2(C)CC3(O)OC(=O)C(C)=C3CC12` (stereo not given), the “outcome” value is reported as “inactive”. `C[C@@H]1CC[C@H]2C(C)(C)[C@H](O)[C@H](O)C[C@]2(C)[C@@]12Cc1c(O)cc3c(c1O2)CNC3=O` was tested, and the “outcome” value was “inactive”. For `C[C@H]1[C@H](C)CC[C@]2(C(=O)O[C@@H]3O[C@H](CO)[C@@H](O)[C@H](O)[C@H]3O)CC[C@]3(C(=O)O)C(=CCC4[C@@]5(C)CC[C@H](O[C@@H]6O[C@H](CO)[C@@H](O)[C@H](O)[C@H]6O)C(C)(C)C5CC[C@]43C)[C@H]12` (stereo not given in full), the outcome was “inactive [at 9.27 µM]”. `C1CCN2CC3C[C@@H](CN4CCCC[C@@H]34)[C@H]2C1` was tested, and the “outcome” value was “inactive”. `O=C(COc1ccc(Cl)cc1)NC1CCC(NC(=O)COc2ccc(Cl)cc2)CC1` (stereo not given) was tested, and the “outcome” value was “inactive”. `COc1cc(C(O)C(CO)Oc2ccc(CCCO[C@@H]3O[C@@H](C)[C@H](O)[C@@H](O)[C@H]3O)cc2OC)ccc1O` (stereo not given in full) was tested, and the “outcome” value was “inactive [at 17.4 µM]”. With `CC(C)=CC/C=C(/C)[C@H]1CC[C@]2(C)[C@@H]1[C@H](O)CC1[C@@]3(C)CC[C@H](O)C(C)(C)[C@@H]3[C@@H](O[C@@H]3O[C@H](CO)[C@@H](O)[C@H](O)[C@H]3O[C@@H]3O[C@@H](C)[C@H](O)[C@@H](O)[C@H]3O)C[C@]12C` (stereo not given in full) the “outcome” value was “inactive [at 17.4 µM]”. With `CC1CC(O)C2(C)C(C(=O)O)=CCCC2C1(C)CCc1ccoc1` (stereo not given) the “outcome” value was “inactive”. `C/C=C(\C)C(=O)O[C@@H]1CC2[C@@H](CC=C3C[C@@H](O[C@H]4C[C@H](OC)[C@H](O[C@H]5C[C@H](OC)[C@H](O[C@H]6C[C@H](OC)[C@H](O[C@H]7C[C@@H](OC)[C@H](O[C@@H]8O[C@H](CO)[C@@H](O)[C@H](O)[C@H]8O)[C@@H](C)O7)[C@@H](C)O6)[C@@H](C)O5)[C@@H](C)O4)CC[C@@]32C)[C@@]2(O)CC[C@H](C(C)=O)[C@@]12C` (stereo not given in full) was tested, and the outcome was “inactive [at 9.27 µM]”. In the case of `C[C@@H]1O[C@@H](O[C@H]2[C@H](OC(=O)[C@]34CCC(C)(C)C[C@H]3C3=CCC5[C@@]6(C)C[C@H](O)[C@H](O[C@@H]7O[C@H](CO[C@@H]8OC[C@H](O)[C@H](O)[C@H]8O)[C@@H](O)[C@H](O)[C@H]7O)C(C)(C)C6CC[C@@]5(C)[C@]3(C)C[C@H]4O)OC[C@@H](O)[C@@H]2O)[C@H](O)[C@H](O[C@@H]2OC[C@](O)(CO)[C@H]2O)[C@H]1O[C@@H]1OC[C@H](O)[C@H](O[C@@H]2OC[C@@H](O)[C@H](O)[C@H]2O)[C@H]1O` (stereo not given in full), the outcome is reported as “inactive [at 9.27 µM]”. With `O=C(NCC(=O)N1CC[C@H](NC2CCC(O)(c3ccc(-c4ncccn4)cn3)CC2)C1)c1cccc(C(F)(F)F)c1` (stereo not given in full) the “outcome” value was “inactive”. With `CCNC(=O)CCC/C=C\C[C@@H]1[C@@H](/C=C/C(O)CCc2ccccc2)[C@@H](O)C[C@@H]1O` (stereo not given in full) the “outcome” value was “inactive”.

The molecules below were run on C33A (assay: Primary qHTS to identify gynecologic anti-cancer compounds using libraries of approved drugs and bioactive compounds (AID 1345084; note: % is set by controls: 0 for no effect and ±100 for the full control effect; nearly all actives have a fitted effect of over 55% in size)). Conditions: Gynecologic cancer cell panel viability, ATPlite luminescence, 48 h; series mostly up to 57.5 µM; activity change, negative = cytotoxicity: at the top concentration.
Procedure, shortened: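 Luminescence from the ATPlite ATP-monitoring reagent indicates viable cell number; lower signal means cytotoxicity. Cells received compound 16 h after seeding and were exposed for 48 h across five concentrations.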
With `O=C(OCc1cccc(O)c1O[C@@H]1O[C@H](CO)[C@@H](O)[C@H](O)[C@H]1O)C1(O)C(=O)C2C=CC1C1C=CC(=O)C(O)(C(=O)OCc3cccc(O)c3O[C@@H]3O[C@H](CO)[C@@H](O)[C@H](O)[C@H]3O)C21` (stereo not given in full) the activity change, negative = cytotoxicity was -2.5% [at 11.6 µM]. `C/C=C(\C)C(=O)O[C@H]1[C@H](O)[C@]2(COC(C)=O)[C@H](O)C[C@]3(C)C(=CCC4[C@@]5(C)CC[C@H](O[C@@H]6O[C@H](C(=O)O)[C@@H](O[C@@H]7O[C@H](CO)[C@@H](O)[C@H](O)[C@H]7O)[C@H](O)[C@H]6O[C@@H]6O[C@H](CO)[C@@H](O)[C@H](O)[C@H]6O)[C@](C)(CO)C5CC[C@]43C)[C@@H]2CC1(C)C` (stereo not given in full) was tested, and the activity change, negative = cytotoxicity was 1.25% [at 11.6 µM]. With `CC(=O)O[C@@H]1C[C@@]23C[C@@]24CC[C@H](OC2OC[C@@H](O)[C@H](O)[C@H]2O)C(C)(C)[C@@H]4CC[C@H]3[C@]2(C)CC3OC4(C[C@@H](C)C3[C@@]12C)OCC1(C)OC14` (stereo not given in full) the “activity change, negative = cytotoxicity” value was 3.37% [at 25.3 µM].
